KDM5B inhibitor: Primary screen for KDM5B Histone Demethylases FDH-coupled qHTS. Lysine-specific demethylase 5B (Homo sapiens), Q9UGL1. KDM5B demethylase, FDH-coupled NADH fluorescence (FDH is formaldehyde dehydrogenase). Potency, µM (top dose mostly 57.7 µM), actives largely listed as inhibitors. hit rate 2.6% among 220,000; further: nearly all actives have a fitted effect of over 70% in size
Target sequence (Q9UGL1 whole entry, looked up): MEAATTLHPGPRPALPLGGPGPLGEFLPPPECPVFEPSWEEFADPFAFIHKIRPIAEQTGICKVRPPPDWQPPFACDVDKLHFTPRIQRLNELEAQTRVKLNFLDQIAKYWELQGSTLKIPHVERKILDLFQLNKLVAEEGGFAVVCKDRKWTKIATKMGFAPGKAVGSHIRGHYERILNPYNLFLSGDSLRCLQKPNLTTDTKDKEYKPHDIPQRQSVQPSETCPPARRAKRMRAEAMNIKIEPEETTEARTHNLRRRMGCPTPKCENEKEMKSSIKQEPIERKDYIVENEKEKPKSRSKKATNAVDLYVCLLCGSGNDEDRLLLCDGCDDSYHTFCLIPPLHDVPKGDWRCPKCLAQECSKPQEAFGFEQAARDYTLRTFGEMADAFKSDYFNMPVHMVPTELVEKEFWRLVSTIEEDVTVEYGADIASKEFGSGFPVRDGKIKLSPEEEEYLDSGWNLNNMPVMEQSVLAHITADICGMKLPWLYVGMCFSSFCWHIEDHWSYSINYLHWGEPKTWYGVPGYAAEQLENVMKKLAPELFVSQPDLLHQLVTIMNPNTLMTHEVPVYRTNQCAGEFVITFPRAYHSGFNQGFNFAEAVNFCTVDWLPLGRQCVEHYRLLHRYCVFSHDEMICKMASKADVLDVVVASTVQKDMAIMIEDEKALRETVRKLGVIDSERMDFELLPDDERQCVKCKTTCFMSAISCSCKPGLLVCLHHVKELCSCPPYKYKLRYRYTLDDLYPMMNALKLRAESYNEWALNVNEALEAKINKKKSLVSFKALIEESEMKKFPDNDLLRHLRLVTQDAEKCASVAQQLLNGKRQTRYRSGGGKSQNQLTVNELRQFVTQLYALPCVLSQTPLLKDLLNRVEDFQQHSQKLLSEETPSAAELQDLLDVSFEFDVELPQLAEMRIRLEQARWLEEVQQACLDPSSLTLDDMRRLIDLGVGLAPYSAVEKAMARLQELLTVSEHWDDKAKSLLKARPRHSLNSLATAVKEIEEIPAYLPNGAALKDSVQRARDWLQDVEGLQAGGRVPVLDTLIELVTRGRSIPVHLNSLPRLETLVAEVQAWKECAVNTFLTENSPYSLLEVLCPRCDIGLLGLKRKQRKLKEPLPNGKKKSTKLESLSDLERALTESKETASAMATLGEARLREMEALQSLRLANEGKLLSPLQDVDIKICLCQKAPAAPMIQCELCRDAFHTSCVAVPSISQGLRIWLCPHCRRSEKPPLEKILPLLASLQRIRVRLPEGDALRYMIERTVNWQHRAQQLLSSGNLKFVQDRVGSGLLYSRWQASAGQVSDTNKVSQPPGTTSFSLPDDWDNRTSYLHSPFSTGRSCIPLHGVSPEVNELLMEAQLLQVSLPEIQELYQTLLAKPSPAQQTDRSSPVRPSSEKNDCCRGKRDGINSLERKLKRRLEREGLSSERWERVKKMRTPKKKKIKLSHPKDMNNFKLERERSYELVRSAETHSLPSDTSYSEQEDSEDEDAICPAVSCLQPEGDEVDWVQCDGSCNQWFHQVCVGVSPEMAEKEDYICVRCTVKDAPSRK
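KDM5BΔAP (200 nM final) in 50 mM HEPES pH 7.5, 0.01% Tween-20 was preincubated 10 min at RT with compound over a concentration range. Substrate mix (H3K4me3 12.5 µM, α-KG 25 µM, Fe²⁺, ascorbate, NAD⁺, FDH) was added, and NADH fluorescence change over 30 min gave dose-response curves.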
SNCA expr inhib: Primary qHTS assay for inhibitors of alpha-synuclein gene (SNCA) expression; HEK-293 SNCA-luciferase knock-in, luminescence, 24 h; Potency, µM (doses to about 57.2 µM), usual class: inhibitors; hit rate 0.17% among 140,000; AID 1671194, 2021; further: nearly all actives have a fitted effect of over 45% in size
SNCA viab count: GF-AFC viability counterscreen for inhibitors of alpha-synuclein gene (SNCA) expression. hit rate 0.12% among 150,000. Potency, µM (highest dose often 57.1 µM), most hits filed as cytotoxic. HEK-293-SNCA-luc viability, GF-AFC fluorescence, 24 h. AID 1671193, 2021; further: nearly all actives have a fitted effect of over 30% in size
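HEK-293-SNCA-luc cells (1500/well) plated 24 h, then exposed 24 h to a dilution series; GF-AFC added 30 min at 37C, fluorescence 405/540 nm; normalised to medium-only and DMSO wells, Hill fit.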
IP6K1 inh: Primary qHTS assay for small molecule inhibitors of Inositol hexaphosphate kinase 1 (IP6K1); Inositol hexakisphosphate kinase 1 (Homo sapiens), Q92551; IP6K1 kinase, ADP-Glo luminescence, 2 h; hits give low values; activity change, % (series mostly up to about 58 µM); hit rate 0.81% among 140,000; in the data active means activity change below about -25%
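ADP-Glo luminescence measures ADP made by human IP6K1 during a 2 h RT reaction with ATP/IP6 (mix at 1.3 mM/130 uM); top library doses 57.5 and 19.1 uM final.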
Hits are given with their value; – = inactive; ? = inconclusive; · = no result given; ! = a repeat was not active; [ ] = remark or other dose. This is a sample that favours compounds with a hit; in the whole collection about 2.8% have one here. Unless noted, the call rests on the fitted dose curve; in most records, active means well fitted curve in the direction sought with a large enough effect; inconclusive means small, poorly fitted or top-dose-only effect, or another doubt; inactive means no such curve, though single readings can be large; an effect the other way counts as inactive or inconclusive.

SMILES	KDM5B inhibitor	SNCA expr inhib	SNCA viab count	IP6K1 inh
CCC(=O)N(C1CCOCC1)C1CCN(S(=O)(=O)c2ccccc2Cl)CC1	–	–	–	–
CCC(CC)NC(=O)C1CCN(c2cnn(CCOC)c(=O)c2)C1 (configuration not stated)	–	–	–	–
COc1cc(CNc2nn[nH]n2)ccc1OCc1c(F)cccc1Cl	–	·	·	·
Cc1cc(C)n2nc(SC(C)C(=O)Nc3cc(Cl)cc(Cl)c3)nc2n1 (configuration not stated)	–	·	·	·
O=C1CC2CCCC(C1)N2C(=O)c1cccc2[nH]ccc12	35µM	–	–	–
CCn1cc(-c2ccc(F)cc2)cc1C(=O)NCc1cccnc1	–	–	–	–
CCOC(=O)[C@@H]1CN(C(=O)c2ccc(C)cc2)[C@H]2c3ccccc3O[C@@H]12	·	·	·	–
CN(C)c1ccc(-c2nnnn2[C@H]2CO[C@H]3[C@@H]2OC[C@H]3OC(=O)Nc2ccc(Oc3ccccc3)cc2)cc1	12.6µM	–	–	–
O=C(Nc1cccc(Cl)c1)c1cc2n(n1)CC(c1ccc3c(c1)OCO3)OC2 (configuration not stated)	25µM	–	–	–
O=C(Nc1ccc2c(c1)CCC2)c1cc2n(n1)CC(c1ccc(Cl)cc1)OC2 (configuration not stated)	32µM	–	–	–
O=C(Nc1ccc(Oc2ccccc2)cc1)O[C@@H]1CO[C@H]2[C@@H]1OC[C@@H]2n1nnnc1-c1ccc(-c2ccccc2)cc1	?	–	–	–
Cc1ccc(C#N)c(N2CCCC(c3nnc(Cn4cccn4)n3C)C2)n1 (configuration not stated)	28µM	–	–	–
Cc1ncc(CO)c(CN2CCCC23Cc2ccccc2CNC3=O)c1O (configuration not stated)	79.4µM	–	–	–
Cc1ccc(-c2cc3c(=O)n(CCNC(=O)c4cc(F)ccc4F)ccn3n2)cc1C	?	–	–	–
Nc1nc(Nc2ccc3c(c2)CCC(N2CCCC2)CC3)nn1-c1cc2c(nn1)-c1ccccc1CCC2 (configuration not stated)	·	·	?	–
O=C1CN(C(=O)CCC(=O)N2CCc3c(nc4cc(-c5ccccc5)[nH]n4c3=O)C2)c2ccccc2N1	28µM	–	–	–
Cc1ccc2c(n1)N(C)[C@H](CO)CCN(Cc1ccc(F)cc1)C2	35µM	–	–	–
O=C(Cn1ccn2nc3c(c2c1=O)CCCCC3)Nc1ccccc1C(F)(F)F	?	–	–	–
CCOCCn1cc(C2CCN(S(=O)(=O)c3cccc(Cl)c3C)CC2)c2ccccc21	28µM	–	–	–
CCOC(=O)c1ccc(NC(=O)Cn2nc3c(cc2=O)CCCCC3)cc1	–	–	–	–
Cc1ccc(S(=O)(=O)N2CCc3nc4cc[nH]n4c(=O)c3C2)cc1C	25µM	–	–	–
COc1ccc(C(=O)N2CCC[C@H]2c2nc(-c3ccc(OC)c(OC)c3)no2)cc1OC	–	–	–	–
O=C(NC1CCCCC1)c1ccc2c(c1)sc1nc(-c3ccc(F)cc3)cn12	–	–	–	–
Cc1cn2nc(C(=O)NCc3ccccc3F)cc2c(N(C)Cc2ccccc2)n1	14µM	–	–	–
COc1cc(O)c2c(c1)C1OC1C[C@H](O)[C@H](O)C(=O)C=CC[C@H](C)OC2=O (some centres not stated)	·	–	?	·
SMILES	KDM5B inhibitor	SNCA expr inhib	SNCA viab count	IP6K1 inh
COc1ccc(C(=O)c2sc(Nc3cccc(C)c3)nc2N)cc1	–	·	·	·
COc1ccc(-c2nc3cnccn3c2NCCC(=O)Nc2ccc(C)cc2C)cc1	25µM	–	?	–
Cc1ccc2c(C(=O)O)cc(NC(=O)C3CCC3)cc2n1	22.4µM	–	–	–
Cc1cc(C(=O)N[C@H]2[C@H](O)[C@H](O)C[C@@H]2c2ccc(N3CCOCC3)nc2)n(C)n1	?	–	–	–
Cc1nn(CC(=O)NCCO)c(=O)c2ccccc12	–	·	·	·
O=c1c2nc(NCc3cccs3)ccc2ncn1Cc1ccccc1	40µM	–	–	–
CC(=O)Oc1cccc(O)c1	·	–	–	–
Cc1cc(C)nc(CNC(=O)c2ccc3nc(-c4ccc(F)cc4)cn3c2)n1	28µM	–	–	–
CN(C)C(=O)c1[nH]cnc1C(=O)NCC(C)(C)C	–	·	·	·
COc1ccc(-c2cc3c(=O)n(CCNC(=O)c4ccccc4C)ccn3n2)cc1	20µM	–	–	–
Cc1ccccc1-c1[nH]nc2ncc(-c3ccnn3C)nc12	35µM	–	–	–
Cc1ccc(-c2cc3c(=O)n(CCNC(=O)c4nn(C)c5ccccc45)ccn3n2)cc1C	22µM	–	–	–
Cc1nn2c(c1-c1ccccc1OCc1ccccc1)N(Cc1ccc(C(=O)O)s1)CCC2	?	11µM	?	–
CCOC(=O)N1CCN(Cc2nc3cc(NC(=O)c4ccccc4[N+](=O)[O-])ccc3n2C(C)C)CC1	–	–	–	–
CCCNS(=O)(=O)c1ccc(N2C(=O)CCS2(=O)=O)cc1C	–	·	·	·
Cc1noc(C)c1CO[C@@H]1COCC[C@H]1NC(=O)c1cccc(=O)[nH]1	18µM	–	–	–
O=C(NC1CCCCC1)c1ccc2nc(-c3ccccn3)oc2c1	·	–	–	–
Cc1ccc(CN2CCCCCCNC(=O)[C@@H]3CCC[C@@H]32)s1	?	–	–	–
CN(Cc1cccnc1)c1ccc2ncc(Nc3ccc(C(F)(F)F)cc3)n2n1	25µM	?	–	–
Cc1cn2nc(C(=O)N3CCC(C)CC3)cc2c(N(C)Cc2ccccc2)n1	28µM	–	–	–
C#CCNC(=O)c1nc(-c2ccc(Cl)cc2)c2ccccn12	32µM	–	–	–
CC(C)Cn1c(=O)c(C(=O)NC(C)C)nc2cccnc21	·	–	–	–
CCCNC(=O)CCc1ccnc(N2CCCC2)c1	22µM	–	–	–
O=C(c1cccc2[nH]ccc12)N1CCC(N2C(=O)C3(CCCCC3)C2c2ccncc2)CC1 (configuration not stated)	22µM	?	–[12.5 µM]	–
CCc1noc([C@@H]2CC(F)(F)CN2C(=O)c2nccn2C)n1	–	–	–	–
Cc1nn2c(c1-c1ccccc1C(C)C)N(Cc1ccc(C(=O)O)cc1)CCC2	–	–	–	–
CCNC(=O)C1CCN(C(=O)c2ccc3nc(-c4ccccc4)cn3c2)C1 (configuration not stated)	28µM	–	–	–
CCOc1ccccc1CN1CCC2(CCN([S+](=O)([O-])c3cccc(C(F)(F)F)c3)CC2)Oc2ccccc21	13µM	–	–	–
CCN(CC)C(=O)c1sc2c(c1C)c(=O)n(Cc1ccccc1)c(=O)n2CC(=O)Nc1ccc(OC)cc1	–	–	–	–
CCc1cc(NCC(c2ccc(C)o2)N2CCOCC2)n2nccc2n1 (configuration not stated)	31.6µM	–	–	–
